# Measured values reported in PMC7826789 (International Journal of Molecular Sciences, 2021).
# What was measured:
# Conditions in all cases: Compound Concentration (nM):1000
# EPHB2 = test system: EPHB2
# EPHB3 = test system: EPHB3
# EPHB4 = test system: EPHB4
# EPHB6 = test system: EPHB6
# ERBB2 = test system: ERBB2
# ERBB3 = test system: ERBB3
# ERBB4 = test system: ERBB4
# ERK1 = test system: T1, ERK1
# T1 construct: gene MAPK3
# ERK2 = test system: T2, ERK2
# T2 construct: gene MAPK1
# ERK3 = test system: T3, ERK3
# T3 construct: gene MAPK6
# 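Further: KINOMEscan scanMAX binding as percent activity remaining versus control; lower means stronger binding.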
SMILES,Percent Control (EPHB2),Percent Control (EPHB3),Percent Control (EPHB4),Percent Control (EPHB6),Percent Control (ERBB2),Percent Control (ERBB3),Percent Control (ERBB4),Percent Control (ERK1),Percent Control (ERK2),Percent Control (ERK3)
CC(C)COC(=O)c1ccc2c(c1)/C(=C/Nc1ccc(S(N)(=O)=O)cc1)C(=O)N2 [GW416981X],100%,100%,100%,100%,26%,81%,50%,100%,100%,100%
Cl.O=S1CCN(Cc2ccc(-c3ccc4ncnc(Nc5ccc(OCc6ccccc6)c(F)c5)c4c3)o2)CC1 [GW576924A],100%,100%,100%,100%,0%,58%,22%,100%,100%,100%
COc1cc(/C=N/Nc2ncnc3[nH]ncc23)ccc1O [GW578748X],100%,100%,100%,1.6%,57%,64%,100%,100%,100%,57%
NS(=O)(=O)c1ccc(N/N=C2\C(=O)Nc3ccc(Cl)cc32)cc1 [GW280670X],100%,100%,100%,82%,81%,72%,100%,100%,100%,100%
COc1ccc2c(-c3ccnc(Nc4cccc(OC(F)(F)F)c4)n3)cnn2n1 [GW810372X],100%,100%,100%,83%,100%,65%,100%,100%,100%,100%
Cl.O=C(Nc1ccc(Oc2ccc3[nH]c(NC(=O)c4ccco4)nc3c2)cc1)Nc1cc(C(F)(F)F)ccc1F [GW683134A],31%,99%,87%,3.2%,79%,77%,100%,100%,100%,90%
CN1CCN(C(=O)c2ccc(NC(=O)Nc3ccc(N(C)c4ccnc(Nc5ccc(CS(C)(=O)=O)cc5)n4)cc3)cc2)CC1.Cl [GW830263A],76%,100%,85%,4.3%,100%,85%,77%,100%,100%,100%
CN(C)c1cc2c(Nc3ccc4c(cnn4Cc4ccccc4)c3)ncnc2cn1 [GW282974X],100%,75%,85%,24%,0%,–,24%,100%,37%,–
CCn1c(-c2nonc2N)nc2c(C#CC(C)(C)O)nc(OCCNC)cc21.Cl [GSK949675],94%,100%,100%,90%,57%,79%,100%,93%,90%,100%
NS(=O)(=O)c1ccc(N/N=C2\C(=O)Nc3ccc(C(=O)NCCc4c[nH]cn4)cc32)cc1 [GW300660X],100%,100%,100%,37%,57%,86%,100%,100%,100%,100%
COc1cccc(-c2c[nH]c3c(N/N=C/c4ccncc4)ncnc23)c1 [GW814408X],100%,100%,100%,2.7%,63%,13%,88%,100%,100%,19%
Cc1cc(O)cc(C)c1/C=C/c1cncc(C(N)=O)c1 [GW435821X],100%,100%,100%,6.6%,61%,43%,100%,100%,100%,100%
C[C@@H](Oc1cc(-n2cnc3ccc(OC4CCN(C)CC4)cc32)sc1C(N)=O)c1ccccc1Cl [GSK579289A],77%,95%,100%,75%,79%,85%,90%,59%,100%,97%
COc1ccccc1-c1cc(/C=C2\C(=O)Nc3ncc(Br)cc32)cc(Br)c1O [GW442130X],100%,100%,100%,42%,100%,95%,100%,87%,100%,100%
NS(=O)(=O)c1ccc(N/N=C2\C(=O)Nc3ccc(-c4cnco4)cc32)cc1 [GW276655],100%,86%,84%,58%,91%,76%,66%,75%,77%,87%
CC1=C(C(=O)Nc2ccc3[nH]ncc3c2)C(c2ccc3ccccc3c2)CC(=O)N1 (stereo not shown) [GSK270822A],86%,89%,84%,86%,83%,100%,100%,66%,79%,100%
O=C(Nc1n[nH]c2nc(-c3ccc(O)cc3)c(Br)cc12)C1CC1 [SB-725317],100%,100%,100%,57%,80%,32%,100%,100%,100%,100%
C/C(Nc1ccc(S(N)(=O)=O)cc1)=C1/C(=O)Nc2ccccc21 [GW335962X],100%,89%,86%,93%,100%,74%,100%,91%,100%,93%
NS(=O)(=O)c1ccc(Nc2ncc(-c3ccccc3)o2)cc1 [GW572399X],100%,94%,100%,35%,70%,74%,100%,100%,100%,100%
COC(=O)Nc1nc2ccc(Oc3ccc(NC(=O)Nc4cc(C(F)(F)F)ccc4F)cc3)cc2s1.Cl [GW693917A],34%,81%,59%,9.4%,100%,45%,100%,100%,100%,66%
CN(C)CCNC(=O)Nc1ccc(N(C)c2ccnc(Nc3ccc(CS(C)(=O)=O)cc3)n2)cc1.Cl [GW830900A],100%,100%,100%,28%,100%,93%,81%,100%,85%,94%
COc1cc2ncnc(Nc3ccc4c(cnn4Cc4ccccc4)c3)c2cc1OC.Cl [GW282449A],100%,100%,100%,12%,0%,0%,0%,100%,100%,100%
CC1=C(C(=O)Nc2ccc3[nH]ncc3c2)C(c2ccc(Cl)c(Cl)c2)CC(=O)N1 (stereo not shown) [GSK299115A],100%,98%,94%,99%,92%,100%,36%,72%,76%,77%
COc1cc(N2CCN(C(C)C)CC2)ccc1Nc1nc(Nc2ccc(F)cc2C(=O)NC[C@@H](O)CO)c2cc[nH]c2n1 [GSK1392956A],100%,69%,81%,93%,85%,50%,73%,100%,99%,66%
CCS(=O)(=O)c1ccc(OC)c(Nc2ncc(-c3cccc(F)c3)o2)c1 [GW621970X],100%,100%,99%,1.6%,88%,53%,100%,100%,100%,100%
COc1cc(C=NNc2ncnc3c2cnn3-c2ccccc2)ccc1O [GW513184X],93%,100%,100%,3.9%,81%,66%,100%,100%,82%,15%
Cl.c1ccc(Cc2nc3ccc(Nc4ncnc5ccccc45)cc3[nH]2)cc1 [GR269666A],100%,100%,100%,81%,0%,20%,1.8%,100%,100%,100%
Cl.O=C(O[C@H]1CN[C@H](C#Cc2cc3ncnc(Nc4ccc5c(cnn5Cc5ccccc5)c4)c3s2)C1)N1CCOCC1 [GSK200398A],100%,100%,96%,100%,0%,10%,0%,100%,100%,100%
NS(=O)(=O)c1ccc(N/N=C2\C(=O)Nc3ccc(C(=O)NCc4ccncc4)cc32)cc1 [GW300657X],93%,98%,100%,16%,80%,53%,93%,100%,88%,87%
COc1ccc(COc2ccc(Cc3cnc(N)nc3N)cc2OC)cc1 [GW632580X],81%,73%,92%,100%,94%,85%,100%,95%,92%,87%
